According to the supplement of paper PMC6555819:

What was measured:
Experiment in all cases: PBM binding z-score (relative to random genomic background probes); higher = stronger binding; sequences stand for … in GC…GCGATTGACAGCGTAGAATGAAGG
[1] = tested on: FXR:RXRa (NR concentration 270 nM, RXRa partner concentration 90 nM)
Procedure, shortened: (§1)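 For binding z-scores, the reference was random background probes on custom Agilent 4×180K protein-binding microarrays. These arrays were incubated 1 h with ligand-free nuclear receptor dimers in PBS pH 7.4, 2% milk, 0.02% Triton X-100, 1 mM DTT, 0.2 mg/mL BSA and 0.4 mg/ml salmon testes DNA. Fluorescence was scanned after antibody detection of each partner (one per run) and regression-normalized.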

[2] = tested on: LXRa:RXRa (NR concentration 270 nM, RXRa partner concentration 90 nM)
Procedure, shortened: as §1

[3] = tested on: LXRa homodimer (NR concentration 270 nM)
Procedure, shortened: as §1

[4] = tested on: LXRb:RXRa (NR concentration 270 nM, RXRa partner concentration 90 nM)
Procedure, shortened: as §1

[5] = tested on: LXRb homodimer (NR concentration 270 nM)
Procedure, shortened: as §1

[6] = tested on: PPARa:RXRa (NR concentration 270 nM, RXRa partner concentration 90 nM)
Procedure, shortened: as §1

[7] = tested on: PPARg:RXRa (NR concentration 180 nM, RXRa partner concentration 90 nM)
Procedure, shortened: as §1

[8] = tested on: PPARg:RXRa 270nM:90nM, anti-RXR (NR concentration 270 nM, RXRa partner concentration 90 nM)
Procedure, shortened: as §1

[9] = tested on: PPARg:RXRa 30nM:10nM, anti-RXR (NR concentration 30 nM, RXRa partner concentration 10 nM)
Procedure, shortened: as §1

[10] = tested on: PPARg:RXRa 90nM:30nM, anti-RXR (NR concentration 90 nM, RXRa partner concentration 30 nM)
Procedure, shortened: as §1

[11] = tested on: PPARg:RXRa DBDmut IVT, anti-RXR (DBD mutation: RXRa K156A/R161A, NR concentration 270 nM, RXRa partner concentration 90 nM)
Procedure, shortened: as §1

[12] = tested on: PPARg:RXRa IVT, anti-PPARg (NR concentration 270 nM, RXRa partner concentration 90 nM)
Procedure, shortened: as §1

[13] = tested on: PPARg DBDmut:RXRa IVT, anti-PPARg (DBD mutation: PPARg1 K132A/R137A, NR concentration 270 nM, RXRa partner concentration 90 nM)
Procedure, shortened: as §1

[14] = tested on: PPARg DBDmut IVT, anti-PPARg (DBD mutation: PPARg1 K132A/R137A, NR concentration 270 nM)
Procedure, shortened: as §1

[15] = tested on: PPARg homodimer (NR concentration 180 nM)
Procedure, shortened: as §1

[16] = tested on: PXR:RXRa (NR concentration 270 nM, RXRa partner concentration 90 nM)
Procedure, shortened: as §1

[17] = tested on: PXR homodimer (NR concentration 270 nM)
Procedure, shortened: as §1

[18] = tested on: RARa:RXR (NR concentration 270 nM, RXRa partner concentration 90 nM)
Procedure, shortened: as §1

[19] = tested on: RARa homodimer (NR concentration 270 nM)
Procedure, shortened: as §1

[20] = tested on: RARb:RXRa (NR concentration 270 nM, RXRa partner concentration 90 nM)
Procedure, shortened: as §1

Row | Sequence | PBM binding z-score [1] | PBM binding z-score [2] | PBM binding z-score [3] | PBM binding z-score [4] | PBM binding z-score [5] | PBM binding z-score [6] | PBM binding z-score [7] | PBM binding z-score [8] | PBM binding z-score [9] | PBM binding z-score [10] | PBM binding z-score [11] | PBM binding z-score [12] | PBM binding z-score [13] | PBM binding z-score [14] | PBM binding z-score [15] | PBM binding z-score [16] | PBM binding z-score [17] | PBM binding z-score [18] | PBM binding z-score [19] | PBM binding z-score [20]
1 | CCTTCCGGGTCACTGACAGGTTATAGCATTTGGA | 4.43 | 3.92 | 0.31 | 3.22 | 0.12 | 5.01 | 4.96 | 5.08 | 1.75 | 3.7 | 3.69 | 5.08 | 0.702 | -0.286 | 2.37 | 3.71 | 0.125 | 4.23 | 0.725 | 3.78
2 | CCGAATGGGGCAAAGGTTACCATACTCAGTACGA | 1.99 | 1.85 | 0.278 | 2.51 | -0.456 | 4.58 | 9.1 | 7.67 | 7.02 | 7.87 | 2.16 | 4.5 | 0.22 | 0.313 | 1.22 | 2.57 | 0.114 | 3.86 | 0.85 | 2.46
3 | ATCTCTAGGTAACCAAGTTCAGAGAATGCCGAAC | 0.204 | 0.722 | 0.915 | 0.628 | 0.739 | 1.2 | 0.721 | 0.986 | -0.0566 | 0.52 | 3.4 | 2.88 | 1.18 | 0.83 | 0.879 | 2.15 | 1.71 | 0.548 | 0.605 | 1.22
4 | GCGACTGGGGCAAAGCAGGTAACCATAAGGTTGG | -0.15 | -0.576 | -0.622 | -0.339 | -0.997 | 0.96 | 1.1 | 1.08 | -0.433 | 0.285 | 4.21 | 3.7 | -0.574 | -0.498 | -0.0633 | -0.292 | -0.741 | 0.385 | -0.971 | 0.691
5 | AATACACGGTCATCGTAGGCCAGAGTACGCACAG | 1.37 | 3.15 | 2.68 | 0.586 | 0.643 | 0.606 | 1.15 | 0.51 | 0.35 | 0.546 | 0.462 | 1.62 | 0.948 | 0.51 | 0.841 | 0.356 | 0.177 | 0.83 | 0.727 | 2.83
6 | ACTAGCAGGCCAAGGGTCTCTCAAGATTAGTCCG | -1.54 | -0.539 | -0.698 | -0.703 | -1.05 | 0.948 | 2.49 | 4.52 | 2.15 | 4.55 | 0.281 | 1.01 | -1.04 | -0.76 | -0.604 | -0.568 | -0.576 | -0.307 | -1.21 | 0.516
7 | GCAGACATGTGAAACGCAGGTAACTCAGGGTGGC | -0.536 | -0.654 | -0.866 | -0.864 | -1.11 | -0.505 | 0.622 | -0.625 | -0.725 | -0.59 | -0.934 | -0.641 | -0.654 | -1.35 | -1.78 | -0.925 | -0.866 | -0.472 | -0.769 | -0.383
8 | CCTAGCAGGCCAGGATCACTCAAGCATTTCGCTT | -0.0228 | -0.302 | -0.315 | -0.395 | -0.796 | -0.414 | -0.143 | -0.455 | -0.969 | -0.909 | 0.271 | -0.507 | -1.72 | -1.21 | -0.29 | -0.547 | -0.646 | -0.792 | -0.0748 | -0.149
9 | GTACCAGGGTGAATAGGTCGTTGATGAGTAGGCG | 0.645 | 0.813 | -0.254 | 0.582 | -0.461 | 2.09 | 1.15 | 1.61 | 0.0734 | 0.776 | 0.914 | 2.01 | -0.169 | -0.469 | 0.791 | 0.92 | 0.246 | 1.86 | 0.108 | 1.24
10 | TCTCGGAGGACACGAAAGGTCGGAGCTCGACATC | 1.02 | 1.14 | -0.0519 | 0.48 | -0.636 | 1.51 | 0.269 | 1.36 | 1.93 | 1.73 | 1.24 | 0.486 | -0.405 | -0.523 | 0.582 | 1.38 | -0.652 | 1.61 | -0.809 | 2.56
11 | CCGACTGGGGCATGAGGTTACCATAAGCCAGCCC | 0.319 | 1.56 | -0.254 | 0.386 | -1.09 | 1.72 | 2.04 | 2.41 | 0.402 | 1.62 | 3.01 | 3.6 | -1.07 | -0.773 | 0.383 | 0.287 | -0.219 | 1.06 | -0.49 | 1.42
12 | TGAATGAGGTTAACGATCAGGGAACGTGGCGTCG | 1.98 | 1.82 | -0.477 | 0.806 | -0.194 | 3.2 | 2.41 | 2.48 | 0.951 | 1.83 | 2.53 | 2.98 | 0.909 | 0.129 | 0.132 | 0.809 | -0.38 | 2.15 | -0.0277 | 2.01
13 | GCTAGCAGGCCATTTTGGTCACTCAATGACGGGC | -0.64 | -0.754 | -1.03 | -0.967 | -0.971 | -0.67 | 0.24 | -0.925 | -0.857 | -0.861 | 0.582 | -0.122 | -1.08 | -1.4 | -1.14 | -0.775 | -0.836 | -0.995 | -1.3 | 0.0531
14 | TCTATTACTTGAAGGGCAACCGACGAGTCCGTTT | 0.851 | 1.02 | 0.425 | 1.19 | 0.925 | 1.48 | 0.388 | 2.11 | 3.96 | 3.26 | 2.52 | 0.782 | 1.07 | 1.12 | 0.761 | 1.01 | 0.901 | 1.02 | 1.4 | 1.59
